The results in this text go back to PubChem BioAssay (NCI).

SMILES strings stand for the structures. This is part of a sample that, as a whole, favours compounds with a hit. Of some 83,000 tested, about 20% had one in any assay.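 Values shown are percent growth following 48 h exposure of cells in 96-well plates to a single concentration of compound; below 10 was considered active.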 Values without a mark were called inactive. The source made the active and inactive calls.

Test systems include SK-MEL-2 melanoma; EKVX NSCLC; SN12C renal; UO-31 renal; TK-10 renal; ACHN renal; CAKI-1 renal; A498 renal; CCRF-CEM leukemia; MOLT-4 leukemia; SR leukemia; RPMI-8226 leukemia; OVCAR-8 ovarian; OVCAR-5 ovarian; OVCAR-4 ovarian; SK-OV-3 ovarian; IGROV1 ovarian; OVCAR-3 ovarian; HS 578T breast; NCI/ADR-RES ovarian.
Common to all, as to test: NCI-60 one-dose screen, 48 h (100 = growth as untreated, 0 = no growth, -100 = all killed)
Common to all, as to conditions: 10 µM unless noted

For the compound `O=C(Nc1ccc2[nH]ncc2c1)c1csc(Nc2ccccc2)n1`, the growth with SK-MEL-2 melanoma was 29.6%; in the test on EKVX NSCLC, 45.8%; with SN12C renal it was 41.1%; with UO-31 renal, 45.5%; with TK-10 renal, 48.1%; with ACHN renal, 56.5%. For the same compound, the growth in the test with CAKI-1 renal was 36.5%; in the test on A498 renal, 22.2%; in the test on CCRF-CEM leukemia, 19.4%; in the test on MOLT-4 leukemia it was 43.9%; with SR leukemia, 22.8%; in the test on RPMI-8226 leukemia, 7.99% (active). The growth in the test with OVCAR-8 ovarian is 35.9%; with OVCAR-5 ovarian, 64.5%; in the test on OVCAR-4 ovarian it was 61.6%; with SK-OV-3 ovarian, 50.7%; in the test on IGROV1 ovarian, 54.9%; in the test on OVCAR-3 ovarian, 13.1%. Also, the results for the growth with HS 578T breast and with NCI/ADR-RES ovarian were 38.3% and 16.5%, respectively.
`N#CC1=C(N)Oc2c(ccc3cccnc23)C1c1ccccc1` (stereo not given): the growth in the test with SK-MEL-2 melanoma is 43.2%; in the test on EKVX NSCLC, 51.8%; with SN12C renal, 49.5%; with UO-31 renal, 43.6%; in the test on TK-10 renal, 73%; with ACHN renal, 45.8%. In addition, the growth in the test on CAKI-1 renal was 39.9%; in the test on A498 renal it was 9.1% (active); in the test on CCRF-CEM leukemia, 15.7%; in the test with MOLT-4 leukemia, 39.2%; in the test with SR leukemia it was 35.2%; in the test on RPMI-8226 leukemia, 11.6%. In addition, the growth was 45.2% with OVCAR-8 ovarian; 56.3% with OVCAR-5 ovarian; 44.9% in the test with OVCAR-4 ovarian; 58.3% in the test with SK-OV-3 ovarian; 42.4% in the test with IGROV1 ovarian; -6.82% (active) in the test with OVCAR-3 ovarian. Further, the growth with HS 578T breast was 35.6%; in the test on NCI/ADR-RES ovarian, -11.2% (active).
As to `CC1(C)CC[C@]2(CO)CC[C@]3(C)C(=CC[C@@H]4[C@@]5(C)CCNCC(C)(C)[C@@H]5CC[C@]43C)[C@@H]2C1`, the growth was 53.7% with SK-MEL-2 melanoma; 97.5% with EKVX NSCLC; 80.5% in the test on SN12C renal; 75.3% in the test on UO-31 renal; 95% in the test with TK-10 renal; 88% in the test with ACHN renal. Also, the growth in the test on CAKI-1 renal is 67.3%; with A498 renal it was 84.2%; in the test on CCRF-CEM leukemia, 73.8%; in the test with MOLT-4 leukemia, 49.3%; in the test with SR leukemia, -24.3% (active); in the test on RPMI-8226 leukemia it was -26.1% (active). Also, the growth in the test with OVCAR-8 ovarian is 87.4%; in the test on OVCAR-5 ovarian it was 81.8%; with OVCAR-4 ovarian it was 81%; with SK-OV-3 ovarian, 95.4%; with IGROV1 ovarian, 95%; in the test on OVCAR-3 ovarian, 89.5%. Moreover, the growth in the test on HS 578T breast is 96.7%; with NCI/ADR-RES ovarian it was 91.9%.
For `Nc1nc(N)c2c(n1)NC(c1ccc3c(c1)OCO3)CC(c1cccc(Nc3ccncc3)c1)=N2` (stereo not given), the growth in the test on SK-MEL-2 melanoma was 86%; with EKVX NSCLC it was 89.1%; in the test on SN12C renal, 94.6%; in the test with UO-31 renal, 96.1%; with TK-10 renal, 99.6%; in the test on ACHN renal, 110%. Further, the growth is 78.8% with CAKI-1 renal; 93% in the test with A498 renal; 70% in the test on CCRF-CEM leukemia; 71.2% in the test with MOLT-4 leukemia; 53.1% with SR leukemia; 80.5% in the test with RPMI-8226 leukemia. For the same compound, the growth in the test on OVCAR-8 ovarian was 83.8%; in the test with OVCAR-5 ovarian, 114%; in the test on OVCAR-4 ovarian it was 98.7%; in the test with SK-OV-3 ovarian it was 90.9%; in the test with IGROV1 ovarian it was 79.7%; in the test with OVCAR-3 ovarian, 90.9%. In addition, the growth in the test with HS 578T breast is 81.4%; in the test on NCI/ADR-RES ovarian it was 107%.
For `N/C(=N\c1nc2ccccc2s1)NC(=O)Nc1ccccc1`, the growth in the test with SK-MEL-2 melanoma was 30.2%; in the test on EKVX NSCLC, 54%; in the test on SN12C renal it was 29%; in the test with UO-31 renal, 46.3%; in the test on TK-10 renal it was 75.3%; with ACHN renal it was 55.7%. Also, the growth was 44.3% with CAKI-1 renal; 42.7% in the test on A498 renal; 12.5% in the test with CCRF-CEM leukemia; 27.8% in the test with MOLT-4 leukemia; 15.7% with SR leukemia; 7.59% (active) in the test with RPMI-8226 leukemia. Further, the growth in the test with OVCAR-8 ovarian was 41%; in the test on OVCAR-5 ovarian it was 51.7%; in the test with OVCAR-4 ovarian, 73.8%; in the test with SK-OV-3 ovarian it was 51%; in the test on IGROV1 ovarian, 58.8%; with OVCAR-3 ovarian, 28.4%. Moreover, the figures for the growth in the test on HS 578T breast and with NCI/ADR-RES ovarian were 27.8% and 17.6%, respectively.
Consider `O=C(/C=C/c1ccc([N+](=O)[O-])cc1)c1cccc(Nc2nc(Nc3ccccc3)nc(Nc3ccccc3)n2)c1`, for which the growth in the test on SK-MEL-2 melanoma was 37.5%; with EKVX NSCLC, 65.1%; with SN12C renal, 89.1%; in the test on UO-31 renal it was 38.9%; in the test with TK-10 renal, 66.3%; with ACHN renal it was 80%. The growth with CAKI-1 renal is 72.5%; with A498 renal, 70%; in the test on CCRF-CEM leukemia, 46.2%; in the test with MOLT-4 leukemia, 46.4%; with SR leukemia, 55.8%; with RPMI-8226 leukemia, -60.2% (active). The growth is 70.5% with OVCAR-8 ovarian; 74.7% in the test on OVCAR-5 ovarian; 79.8% in the test with OVCAR-4 ovarian; 81% in the test with SK-OV-3 ovarian; 52% in the test with IGROV1 ovarian; 72.6% with OVCAR-3 ovarian. In addition, the growth is 70.2% with HS 578T breast and 67.9% in the test with NCI/ADR-RES ovarian.
Regarding `COc1cc(CNC(=O)CCCC/C=C/C(C)C)ccc1OCc1cn(-c2cccc([N+](=O)[O-])c2)nn1`, the growth is 88.4% in the test with SK-MEL-2 melanoma; 95.1% in the test with EKVX NSCLC; 89.5% with SN12C renal; 74.7% with UO-31 renal; 105% in the test with TK-10 renal; 81.7% with ACHN renal. For the same compound, the growth in the test with CAKI-1 renal was 79%; in the test with A498 renal it was 78.9%; in the test on CCRF-CEM leukemia, 90.2%; in the test on MOLT-4 leukemia it was 86.6%; with SR leukemia, 78.4%; in the test on RPMI-8226 leukemia it was 65.9%. The growth with OVCAR-8 ovarian was 76.9%; in the test with OVCAR-5 ovarian it was 107%; in the test with OVCAR-4 ovarian, 94.2%; in the test with SK-OV-3 ovarian, 93.6%; in the test on IGROV1 ovarian, 89.4%; with OVCAR-3 ovarian it was 105%. Moreover, the figures for the growth in the test on HS 578T breast and in the test on NCI/ADR-RES ovarian were 90.8% and 81.8%, respectively.
In the case of `Cc1ccc(-c2nn(CC(=O)N3CCOCC3)c(N)c2C#N)cc1`, the growth was 103% in the test with SK-MEL-2 melanoma; 102% in the test on EKVX NSCLC; 102% with SN12C renal; 84.7% in the test on UO-31 renal; 105% in the test with TK-10 renal; 101% with ACHN renal. Besides, the growth in the test with CAKI-1 renal is 87.3%; with A498 renal, 91.3%; in the test with CCRF-CEM leukemia it was 101%; with MOLT-4 leukemia, 103%; in the test on SR leukemia it was 99%; with RPMI-8226 leukemia, 108%. The growth was 99.8% in the test on OVCAR-8 ovarian; 105% in the test with OVCAR-5 ovarian; 91.8% in the test with OVCAR-4 ovarian; 109% in the test with SK-OV-3 ovarian; 106% in the test with IGROV1 ovarian; 113% in the test on OVCAR-3 ovarian. Moreover, the growth in the test on HS 578T breast was 93.1%; in the test with NCI/ADR-RES ovarian it was 108%.
